Test results taken from ChEMBL document CHEMBL3988442, “University of Dundee, Small-Polar-MMV Screening Library” (2021).
The campaign covered roughly 69,000 compounds. About 950 (1.4%) showed an effect of 50% or more. Only a selection was taken, and strong results are over-represented in it overall.

system: Mycobacterium tuberculosis; experiment: Cornell M. t heat shock assay; type: functional, organism-based; parameters: dose or concentration left out as unconfirmed; further: in the data most compounds retested in dose-response had high values

| Structure (SMILES) | Percent Effect [%] |
| --- | --- |
| Cc1cccc(NC(=O)CN2C(=O)CC(C)(C)c3ccccc32)n1 | -2.777 |
| CC1CCN(c2ncc3c(n2)CN(C2CCS(=O)(=O)C2)C3=O)CC1 (stereo not drawn) | -20.34 |
| Cc1nc(CN2CCC23CCN(Cc2ccoc2)CC3)cs1 | 94.23 |
| Cc1cccc(Nc2cc(C)nc(C3CCN(C(C)C)C3)n2)n1.O=CO (stereo not drawn) | -16.48 |
| CCc1nnc2n1CC(CNCc1ccncc1)CC2 (stereo not drawn) | 102.6 |
| O=S(=O)(NCCNc1cc(-n2cccn2)ncn1)c1cccs1 | -0.2009 |
| Cc1nc(N2CCCC2)ccc1NCc1ccccn1 | 4.716 |
| CC(C)CN1CCC2(C=C(C(=O)NC3CC3)c3ccccc32)CC1.O=C(O)C(F)(F)F | -0.1524 |
| Cc1nc(C(=O)NCc2ccccn2)cc(C2CCCN2)n1 (stereo not drawn) | 45.77 |
| Oc1nc(N2CCOCC2)nc2c1CCN(Cc1cccc(F)c1)CC2 | -9.224 |
| CCC(CN1CCCCC1)NC(=O)C1(c2ccc(F)cc2)CC1.O=C(O)CC(O)(CC(=O)O)C(=O)O (stereo not drawn) | -8.056 |
| Cc1ccc(CN2CC[C@@H]3O[C@@H](C(=O)N4CCN(C)CC4)C[C@@H]32)cc1.O=C(O)C(F)(F)F.O=C(O)C(F)(F)F | 25.47 |
| CN(CCCOc1ccccc1)Cc1nccn1C | -13.65 |
| O=C1CCNc2ccc(F)cc2CN1Cc1ccco1 | 32.83 |
| COCCn1ccnc1CN(Cc1ccccn1)Cc1sccc1C | 88.17 |
| Cc1[nH]ccc1C(=O)N1CCCC(c2nccn2Cc2cscn2)C1 (stereo not drawn) | -1.058 |
| CCN1C[C@H]2[C@@H](C1)N(S(=O)(=O)c1ccccc1)CC[C@H]2OC.O=C(O)C(F)(F)F | 4.433 |
| O=C(NCc1csc(Br)c1)c1ccncc1 | 14.96 |
| c1nc(N2CCOC(Cn3cncn3)C2)c2sccc2n1 (stereo not drawn) | -23.67 |
| Oc1cccc(-c2cc(C3CCN(Cc4cncnc4)C3)ccn2)c1 (stereo not drawn) | 20.76 |
| Cc1ccc(N2CCC3(CCN(C(=O)N(C)C)CC3)CC2)nn1.O=C(O)C(F)(F)F | 0.5325 |
| COc1ccc(C)cc1CN1CCN(Cc2nccn2C)CC1 | 1.633 |
| Cc1cc(=O)[nH]c(-n2nc(-c3ccccc3)cc2N)n1 | 105.3 |
| c1ccc(-c2nc3c(c(NCCCn4cncn4)n2)CCNCC3)nc1 | 8.8 |
| NC1(c2nc(-c3cccs3)cc(=O)[nH]2)CCCC1 | -25.86 |
| Clc1ccccc1C1(c2ccnc(-c3ncccn3)n2)CCNCC1 | -0.2715 |
| Clc1ccc2cccnc2c1CN1CCCC1Cn1cncn1 (stereo not drawn) | 52.22 |

| Structure (SMILES) | Percent Effect [%] |
| --- | --- |
| O=C(O)C(F)(F)F.c1cc(CN2C[C@H](OCC3CCOCC3)[C@H]3COC[C@H]32)cs1 | 11.94 |
| CNCc1cc(F)ccc1Oc1ccc(Cl)cc1 | -7.892 |
| O=C(O)C(F)(F)F.O=C1[C@H]2CN(CC3CC3)C[C@H]2CN1c1ccsc1 | 20.81 |
| FC1(F)CCN(Cc2ccccn2)CC12CCN(c1cccnc1)C2.O=C(O)C(F)(F)F.O=C(O)C(F)(F)F.O=C(O)C(F)(F)F (stereo not drawn) | -10.62 |
| CCNC(=O)CCc1c(C)nc2cc(O)nn2c1C | 0.7588 |
| Cc1ccc(CN(CCCn2ccnc2)Cc2[nH]cnc2C)s1.O=C(O)CC(O)(CC(=O)O)C(=O)O | -16.97 |
| COc1ccc(NC(=O)Cn2nc(C)c(C)cc2=O)cc1OC | 2.159 |
| CS(=O)(=O)N1CCN(c2ccc3ccc(C(=O)NC4CC4)cn23)CC1 | 20.39 |
| O=C(O)C(F)(F)F.O=C(O)C(F)(F)F.O=C1CC(c2ccncc2)C2(CCN(CC3CC3)CC2)N1 (stereo not drawn) | -16.85 |
| Cl.O=S(=O)(c1ccc(Cl)cc1)N1CCc2nc(C3CCNCC3)ncc2C1 | 15.18 |
| Cc1ccc(C(C)N(C)Cc2nc3c(cnn3C)c(=O)[nH]2)cc1 (stereo not drawn) | 36.86 |
| Cc1cc(NCc2ccc(CO)cc2)n2nc(C)cc2n1 | 10.67 |
| Cc1noc(NC(=O)c2ccc(F)cc2)n1 | 105.9 |
| O=C(O)C(F)(F)F.O=C(c1ccco1)N1CCO[C@@H]2CN(Cc3nccs3)CC[C@@H]2C1 | 4.898 |
| CN(C)C(=O)N1CCC[C@]2(C(=O)N(C)C)CN(c3ccccn3)C[C@@H]2C1.O=C(O)C(F)(F)F | -29.23 |
| CC(NC(=O)CCn1c(=O)oc2ccccc21)c1ccccn1 (stereo not drawn) | -6.717 |
| Cc1nc(CN(C)C2CCN(CCCc3ccccc3)C2)no1 (stereo not drawn) | -13.87 |
| CCCc1cncnc1N1CCC(NCc2cc3ccccc3[nH]2)CC1 | 103.5 |
| Cc1noc(NC(=O)c2ccc(Br)cc2)n1 | 103.7 |
| Cc1ccc(C)c(-n2ncc(C(=O)N(C)CCc3ccccn3)c2N)c1 | 29.21 |
| Cc1ccc2c(c1)OCCCC2NCc1nnc2n1CCCCC2 (stereo not drawn) | -7.759 |
| OC(CN1CCN(CC2CCCCC2)CC1)c1ccccc1 (stereo not drawn) | 50.33 |
| CNC(=O)c1ccc(Cn2ccnc2S(C)(=O)=O)cc1 | 3.305 |
| Cc1nn(C)c2c(=O)n(CC(=O)NCc3ccc(N(C)C)cc3)ccc12 | 2.829 |
| COc1cccc(S(=O)(=O)NC(=O)CCC2CCCO2)c1 (stereo not drawn) | 15.02 |
| Cc1ccc(N2CC[C@H]3C[C@@H](C(=O)N4CCOCC4)O[C@H]3C2)nn1.O=C(O)C(F)(F)F | 9.789 |
